The whole screen tested about 300,000 compounds, of which about 37,000 (12%) were called active. Rule as the data show it: active = max response mostly above about 13% (no sharp cut-off); inactive = mostly below about 14%. For the sample, actives were picked, then their nearest neighbours and some compounds at random.
test: Cycloheximide Counterscreen for Small Molecule Inhibitors of Shiga Toxin; conditions: cell reporter, cycloheximide protein synthesis inhibition counterscreen; hits give high values; also: read at 38.3 µM for the half of the compounds with a filed dose; 0% is about no effect

Structure (SMILES)	max response
O=C(NCCc1ccccn1)c1nc(Cn2cc([N+](=O)[O-])cn2)no1	-3.93% (inactive)
CC1(C)CC(N2CCN(C(c3ccccc3)c3ccccc3)CC2)=CC(=[N+]2CCCCC2)C1	-1.68% (inactive)
CCSc1nnc(NC(=O)Cc2ccccc2OC)s1	7.43% (inactive)
CCOC(=O)c1cc2c(=O)[nH]c(C(Cl)(Cl)Cl)nc2o1	7.51% (inactive)
Fc1ccccc1OCCSc1nc2ccccc2o1	26.3% (active)
Cc1cc(NC(=O)c2ccc(F)cc2)ccc1NC(=O)c1ccco1	9.36% (inactive)
O=C(Nc1cccc(Cl)c1)Nc1ccccc1NS(=O)(=O)c1cccs1	11% (active)
O=C(NCc1cccc(Cl)c1)C1CCN(c2nnc(N3CCCC3=O)s2)CC1	-2.64% (inactive)
CCn1c(CC(=O)Nc2ccccc2C)nnc1SCC(=O)NC1=NCCS1	7.82% (inactive)
O=C(CSCc1cccs1)N1CCCC1	31.1% (active)
N#Cc1c(-c2ccccc2)cc(-c2ccccc2)nc1SCC(=O)O	-2.46% (inactive)
Cc1ccc2nc(NC(=O)C3CCN(S(=O)(=O)c4ccc5c(c4)oc(=O)n5C)CC3)sc2c1	-6.17% (inactive)
Cc1ccc(C)c(C(=O)N2CCC(n3nccc3NC(=O)C3CC3)CC2)c1	-2.23% (inactive)
O=C(Nc1c2c(nn1-c1cccc(Cl)c1)CS(=O)(=O)C2)c1cccs1	-4.62% (inactive)
CCOc1ccccc1NC(=O)Cn1nnc(C(=O)NCc2cccs2)c1N	-7.84% (inactive)
CCN(CC)CCn1c(/N=C/c2cc(Br)ccc2O)nc2ccccc21	8.52% (inactive)
Cc1ccc(NC(=O)c2c(NC(=O)CCC(=O)O)sc3c2CCCCC3)cc1	39.3% (active)
CN(C(=O)COC(=O)c1nc(Cl)ccc1Cl)C1CCS(=O)(=O)C1 (stereo not given)	-1.17% (inactive)
Cc1cccc(OCC(=O)NC2CC(C)(C)NC(C)(C)C2)c1	-1.93% (inactive)
COc1ccc(CCNCc2c(-c3ccccc3)n(C)c3ccccc23)cc1	-3.43% (inactive)

Structure (SMILES)	max response
CC1(C)Cc2ccccc2-c2[nH]c(=S)[nH]c(=O)c21	-1.88% (inactive)
O=C(NC1Cc2ccccc2C1)c1cc(COc2cccc(C(F)(F)F)c2)on1	-3.57% (inactive)
N/C(=N\OC(=O)Cc1ccc([N+](=O)[O-])cc1)c1ccccn1	61.5% (active)
COc1ccc(C(CNCC(=O)Nc2ccccc2F)N(C)C)cc1 (stereo not given)	-2.53% (inactive)
CCc1c(C)nc2cc(C)[nH]n2c1=O	-1.78% (inactive)
Cc1c(NC(=O)CCCOc2ccccc2)cccc1[N+](=O)[O-]	6.53% (inactive)
Cc1cc(C)cc(NS(=O)(=O)Cc2ccccc2)c1	2.71% (inactive)
CCCNC(=O)C(=O)Nc1cc2c3c(c1)CCC(=O)N3CCC2	-6.21% (inactive)
CC(C)N1CCC(=NNc2ccc([N+](=O)[O-])cc2S(=O)(=O)N2CCOCC2)CC1	-2.55% (inactive)
COc1cc(CO)ccc1OCC(=O)Nc1cccc2ccccc12	-2.19% (inactive)
Cc1ccc(C(=O)NCC(=O)OCc2nnc(-c3ccccc3)o2)cc1	23.8% (active)
O=C(NCc1cccc(C(F)(F)F)c1)c1cccc(S(=O)(=O)N2CCN(Cc3ccccc3)CC2)c1	-5.35% (inactive)
Cc1nccn1CC(=O)N/N=C/c1ccc(O)c(O)c1	-1.27% (inactive)
COC(=O)c1ccc(C(=O)NC2CC(C)(C)Cc3c2cnn3-c2ccc(F)cc2)nc1 (stereo not given)	24.5% (active)
O=C(CCc1ccccc1)NNC(=O)c1ccc(Br)cc1	5.92% (inactive)
CCCCCc1c(C)nc(N2CCN(Cc3ccc4c(c3)OCO4)CC2)[nH]c1=O	-0.993% (inactive)
C/C(=C\C(=O)c1ccccc1)Nc1cccc(O)c1	29.3% (active)
CCCOc1ccc(/C=N/NC(=O)C2CC2)c(OCCC)c1	1.32% (inactive)
O=C(NCCCn1ccnc1)c1cc2c(s1)CCCC2	-2.62% (inactive)
COc1ccccc1C(=O)COC(=O)CNS(=O)(=O)c1ccc(NC(C)=O)cc1	3.07% (inactive)

Structure (SMILES)	max response
COc1ccc(CN2CN(C3CCCC3)CSC2=S)cc1	3.32% (inactive)
O=C(Nc1ccc(N2CCOCC2)cc1)c1ccc(-c2ccccc2[N+](=O)[O-])o1	21.5% (inactive)
CC1CN(C(=O)CN2C(=O)NC(C)(c3ccccc3)C2=O)CC(C)O1 (stereo not given)	-0.354% (inactive)
O=[N+]([O-])c1cc([N+](=O)[O-])c2cccnc2c1O	5.27% (inactive)
COc1cc(-c2n[nH]c(=S)n2Cc2ccccc2)cc(OC)c1OC	-3.31% (inactive)
Cn1c(S(=O)(=O)O)nc2ccccc21	-1.42% (inactive)
CN(C)CCCNC(=S)N1CCC(c2nc3ccccc3[nH]2)CC1	-2.52% (inactive)
Oc1ccc(-n2nnnc2SCc2c(F)cccc2Cl)cc1	-2.8% (inactive)
COc1ccc(CN2CCc3nc(Nc4ccccc4)ncc3C2)c(OC)c1OC	12.2% (inactive)
Cc1cc(NS(=O)(=O)c2ccc(NC(=O)c3cccnc3)cc2)nc(C)n1	1.8% (inactive)
Cc1ccc(Cn2c(C)nc3c(c2=O)c2nc4ccccc4nc2n3Cc2ccco2)cc1	15.8% (active)
O=C(CN1C(=O)c2ccccc2S1(=O)=O)NC1CCCCC1	3.93% (inactive)
C=CCn1c(-c2sc(-c3ccccc3)nc2C)n[nH]c1=S	1.59% (inactive)
O=C(COC(=O)/C(=C/c1cccs1)c1cccs1)NCc1ccccc1Cl	-3.92% (inactive)
CCN(CC)S(=O)(=O)c1cccc(C(=O)NCC(=O)OCC(=O)NCc2ccccc2)c1	-1.61% (inactive)
CC(=O)Nc1ccc(SCC(=O)Nc2ccccc2Oc2ccccc2)cc1	0.468% (inactive)
COc1ccc(-n2nc3c(N4CCC(C(=O)NCc5ccccc5)CC4)nnc(C)c3c2C)cc1	-13.3% (inactive)
COc1ccc(CNC(=O)c2ccc(Br)s2)cc1OC	10.2% (inactive)
Cc1c(C(=O)NCC2CCCO2)sc2nc(-c3ccccc3)cn12 (stereo not given)	78.5% (active)
Cc1cc(C)cc(OCC(=O)NC(C)c2ccccc2)c1 (stereo not given)	4.02% (inactive)

From PubChem BioAssay AID2314 (National Center for Advancing Translational Sciences (NCATS), 2010)
